Assay results from PubChem BioAssay (NCI).
Compounds without any hit were thinned out: in the full panel of roughly 83,000, 20% have a hit.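 The endpoint reported here, percent growth, reads 100 for growth as untreated, 0 for no net growth and -100 for all cells dead.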 Unmarked numbers belong to inactive results. Calls of active or inactive are those of the source. How the source made its calls: active means growth percent below 10; inactive means the rest.

These compounds were tested on HL-60(TB) leukemia (assay: NCI-60 one-dose screen, 48 h (100 = growth as untreated, 0 = no growth, -100 = all killed)). Conditions: 10 µM unless noted.
`O=C1NC(=O)C2(CCCC2C(=O)O)N1` (stereo not given) showed a growth of 97.1%.
For `COCCOC(=O)NC(=O)Nc1ccc(/C(=N/O)c2ccc(Cl)cc2)cc1`, the growth was -20.4% (active).
`NC(=O)c1cc(Cl)ccc1NC(=O)c1ccccc1-c1ccccc1` was tested, and the growth was 1.29% (active).
`C/C(=N\N=C(/C)c1cccc([N+](=O)[O-])c1)c1cccc([N+](=O)[O-])c1` gave a growth of 125%.
Compound `Cc1cc(OI)c(C(C)C)cc1-c1cc(C(C)C)c(OI)cc1C` has a growth of 106%.
`Cc1ccc(NCCN(C)CC(C)O)c2c(=O)c3ccc(Cl)cc3sc12` (stereo not given) was tested, and the growth was 9.65% (active).
With `Cc1c2c(cc[n+]1Cc1ccc(F)cc1)c1ccc(OCc3cccc(F)c3)cc1n2Cc1cccc(F)c1` the growth was -49.3% (active).
`O=C(Nc1cccc(Cl)c1)Nc1cccc(Cn2c(=O)[nH]c3ccc(Oc4ncccn4)cc3c2=O)c1` was tested, and the growth was 45.3%.
In the case of `Cc1ccc(C(=O)Nc2ccccc2C(=O)N/N=C(\c2ccccc2)c2ccccn2)cc1`, the growth is reported as 2.36% (active).
Compound `CN(Cc1ccccc1)c1nc(Cl)c(C2CC(c3ccc(Cl)cc3)=Cc3[nH][nH]c(=O)c32)s1` (stereo not given) has a growth of 104%.
With `COc1ccc(C(=O)N2NC(=O)/C(=C/c3ccc(Br)cc3)N=C2c2ccccc2)cc1` the growth was 4.51% (active).
With `C=C(C)[C@@H]1CC[C@]2(C(=O)OCCCC[P+](c3ccccc3)(c3ccccc3)c3ccccc3)CC[C@]3(C)[C@H](CC[C@@H]4[C@@]5(C)CC[C@H](OC(=O)C(Cl)Cl)C(C)(C)[C@@H]5CC[C@]43C)[C@@H]12` the growth was -49.9% (active).
Work on `Cc1nn(-c2ccccc2)c(N2CCOCC2)c1-c1nc2ccc([N+](=O)[O-])cc2[nH]1` yielded a growth of 77.1%.
In the case of `CCN(CC)c1ccc(C(=N)c2ccc(N(CC)CC)cc2)cc1`, the growth is reported as -23.4% (active).
In the case of `COc1cc(Nc2nc(N[C@H]3CCCC[C@@H]3N)nc3cc[nH]c(=O)c23)cc(OC)c1`, the growth is reported as 16.2%.
In the case of `COc1ccc(-c2nc(-c3nc4ccc(F)cc4[nH]3)cc3c2[nH]c2ccccc23)cc1`, the growth is reported as 26.1%.
In the case of `COc1ccc(/C=C/C(=O)c2c(C)nc3ccccc3c2/C=C/c2ccccc2)c(OC)c1`, the growth is reported as 66.7%.
Work on `O=C1Nc2c(c(=O)n(-c3ccccc3)c3ccccc23)C(c2ccc(Cl)cc2)N1` (stereo not given) yielded a growth of 108%.
For `CC(C)c1ccc2c(c1)CCC1C2CCCC1(C)NCc1ccccc1` (stereo not given), the growth was 22.9%.
Work on `CC1=C(C)C[C@]2(C(=O)O[C@H]3CCCC[C@@H]32)[S@](=O)C1` yielded a growth of 98.1%.
For `COc1ccc(-c2c(N)noc2-c2cc(OC)c3c(c2)OCCO3)cc1`, the growth was -30.8% (active).
With `Cc1nc(N2CCOCC2)sc1S(N)(=O)=O` the growth was 97.4%.
Work on `Oc1cccc(-c2nc3sccn3c2-c2ccncn2)c1` yielded a growth of 99.2%.
`CC(=O)C1=C(O)C=C2Oc3c(C(=O)/C=C/c4c(Cl)cccc4Cl)c(O)c(C)c(O)c3[C@]2(C)C1=O` was tested, and the growth was -39.3% (active).
In the case of `C#CCOc1cccc(Nc2ncnc3c(NC(=O)C=C)cccc23)c1`, the growth is reported as -4.75% (active).
